Measured values published in PubChem BioAssay AID720513 (Broad Institute, 2013).
Hit rate of the full screen: of about 2,100 compounds, about 480 (23%) were called active. Roughly 5% stayed inconclusive and do not appear here.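 How the source made its calls: active means fitted curve reaches 40% activation at or below the top valid concentration, in every replicate test; inconclusive means replicate tests disagree on the call; inactive means the rest, including activity in the opposite direction.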 These entries were drawn from the full list. Potency and affinity values are given separately.

Test: activators raising PGC1a acetylation in cells, dose response, cell-based, cherry-picked samples, set 6 (AID 720513);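 further: cells made to overexpress flag tagged PGC1a plus GCN5 acetyltransferase by viral infection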
Details: U2OS PGC1a acetylation AlphaLISA, overnight, 0 = neutral, -100 = inhibitor control; series mostly up to 19.5 µM

outcome, inactive:
COc1ccc(CN(C)C[C@@H]2Oc3ccc(NS(=O)(=O)c4c(C)noc4C)cc3C(=O)N([C@@H](C)CO)C[C@@H]2C)cc1
C[C@H]1CCCCO[C@H](CN(C)Cc2ccncc2)[C@@H](C)CN([C@@H](C)CO)C(=O)c2cc(NS(=O)(=O)c3ccccc3)ccc2O1
O=C1C=CCCN1C(=O)/C=C/c1cccc(C(F)(F)F)c1
COc1ccc(C#Cc2ccc([C@H]3[C@@H](CO)N4CCCCN(C(=O)Nc5ccc(F)cc5)C[C@H]34)cc2)cc1
C[C@@H]1CN([C@@H](C)CO)C(=O)Cc2cc(NC(=O)C3CCCCC3)ccc2O[C@@H]1CN(C)Cc1ccc(Cl)c(Cl)c1
CC(C)CC#Cc1ccc([C@H]2[C@H](CO)N3C(=O)CN(C(=O)Nc4cc(F)ccc4F)C[C@@H]23)cc1
O=C(COC(=O)c1cc[n+]([O-])cc1)Nc1cccc(Cl)c1Cl
Cc1c(Cl)cccc1Nc1ncccc1C(=O)O
Cc1noc(C)c1NC(=O)N(C)C[C@H]1OCCCC[C@@H](C)Oc2ccc(NC(=O)Cc3ccccc3)cc2C(=O)N([C@@H](C)CO)C[C@@H]1C
C[C@@H]1CN([C@H](C)CO)C(=O)c2cc(NS(=O)(=O)c3cccs3)ccc2O[C@@H]1CN(C)S(=O)(=O)c1ccc(F)cc1
Cc1ccc(S(=O)(=O)N[C@@H]2CC[C@@H](CCNC(=O)c3ccccc3F)O[C@H]2CO)cc1
O=C(CSc1nc2ccc(Cl)cc2[nH]1)c1ccc2c(c1)OCO2
Cn1c(=O)c2cc(S(=O)(=O)NCCC(=O)NCc3ccccc3Cl)ccc2n(C)c1=O
O=C(COc1ccc(Br)cc1)NCCNC(=O)c1cccnc1
CCOc1ccc2nc(NCCCNC(=O)c3cc(OC)c(OC)c(OC)c3)c(C#N)cc2c1
Cc1cc(OCC(=O)NNC(=O)c2cnccn2)cc(C)c1Cl
CCCNC(=O)c1ccc(COc2ccc(Cl)cc2)o1
O=C(C[C@@H]1C[C@@H]2c3cc(NC(=O)Nc4ccccc4F)ccc3O[C@@H]2[C@H](CO)O1)NCc1ccc(Oc2ccccc2)cc1
CCc1cc2c(N3CCN(c4nnc(CC)s4)CC3)ncnc2s1
COc1ccc(-c2ccc(C3[C@@H]4CN(Cc5cc(OC)cc(OC)c5)C[C@H]3N4)cc2)cc1 (stereo not given in full)
COc1cccc(-c2ccc(C3[C@H]4CNC[C@@H]3N4Cc3ccc4c(c3)OCO4)cc2)c1 (stereo not given in full)
O=C(Nc1ccccc1)C1=C(c2ccccc2)S(=O)(=O)CCS1(=O)=O
Cn1nc(-c2ccccn2)nc2c(=O)n(C)c(=O)nc1-2
COc1cc(C(=O)N2CCN(S(=O)(=O)c3cccc(F)c3)CC2)ccc1OCC(=O)N1CCOCC1
CN(C)c1ccc(C=C2SC(=S)NC2=O)cc1
CCOC(=O)/C(C#N)=C1/C(=O)N(Cc2ccccc2)c2ccccc21
CC(=O)c1coc2c1cc(O)c1ccccc12
CCn1c(Oc2ccccc2F)nc2c1c(=O)n(C)c(=O)n2C
CCOCCn1c(N2CCN(c3ccccc3)CC2)nc2c1c(=O)n(C)c(=O)n2C
Cn1c(=O)c2c(ncn2CC(=O)O)n(C)c1=O
CCOCCCNc1nc2c(c(=O)n(C)c(=O)n2C)n1CCCc1ccccc1
C/C=C/Cn1c(SCc2ccc(Cl)cc2)nc2c1c(=O)[nH]c(=O)n2C
CSc1nc2c(c(=O)[nH]c(=O)n2C)n1Cc1ccccc1
CC(C)CN1CCN(C(=O)COC(=O)c2ccc(S(C)(=O)=O)c([N+](=O)[O-])c2)CC1
CCC(=O)N[C@H]1CC[C@H](CC(=O)OC)O[C@H]1CO
CCCc1ccc(C(O)c2ncc(-c3cccc(F)c3)[nH]2)cc1 (stereo not given)
COc1ccc(S(=O)(=O)Nc2ccc3c(c2)C(=O)N([C@H](C)CO)C[C@@H](C)[C@H](CN(C)C(=O)Nc2ccc(C(F)(F)F)cc2)OCCCC[C@@H](C)O3)cc1
O=C(OCc1nnc(-c2ccccc2)o1)C1=COCCO1
C=CCn1c(SCc2c(C)noc2C)nc2ccccc2c1=O
C[C@@H]1CN([C@@H](C)CO)S(=O)(=O)c2ccc(-c3ccccc3)cc2O[C@@H]1CN(C)C(=O)c1ccccc1F
CCn1c(C(C)NC(=O)c2ccccc2C)n[nH]c1=S (stereo not given)
COc1ccc(C#Cc2ccc([C@H]3[C@@H](CO)N4CCCCN(C(=O)Nc5ccccc5)C[C@H]34)cc2)cc1
O=C(Cn1ncc(Cl)c(Cl)c1=O)NC(=O)NC1CCCCC1
CO[C@@H]1CN(C)C(=O)c2cc(NC(C)=O)ccc2OC[C@H](C)N(Cc2cc(F)ccc2F)C[C@H]1C
N#C/C(=C/c1ccc(OCc2ccc(C(=O)O)cc2)c(Br)c1)c1cccc(F)c1
C[C@H]1CN([C@@H](C)CO)S(=O)(=O)c2ccc(Br)cc2O[C@@H]1CN(C)S(=O)(=O)c1ccccc1F
CCN(C[C@@H]1N[C@@H](CO)[C@H]1c1ccc(-c2ccc(F)cc2)cc1)C(=O)CN(C)C
COc1ccccc1C#Cc1ccc([C@H]2[C@H](C#N)N(C(=O)C3CCCC3)[C@H]2CO)cc1
O=S(=O)(c1ccc(Cl)cc1)c1snnc1-c1ccccc1
Clc1ccc(-c2csc(N3CCSCC3)n2)cc1
C[C@@H]1CN([C@@H](C)CO)C(=O)CCCn2cc(nn2)CO[C@H]1CN(C)S(=O)(=O)c1ccccc1
CCCn1c(-c2ccccc2)cc(SC)c(C#N)c1=O
COc1c(O)cc(O)c2c(=O)cc(-c3ccccc3)oc12
C=CCn1c(C)nnc1SCC(=O)NC1CC1
CC(C)c1ccc(NC(=O)CCNS(=O)(=O)c2cccc3nonc23)cc1
Cc1cc(C)nc(SCC(=O)OCN2C(=O)c3ccccc3C2=O)n1
COc1ccccc1NS(=O)(=O)c1cccc(NC(=O)C2CC(=O)N(Cc3ccccc3)C2)c1 (stereo not given)
CCN(c1ccccc1)S(=O)(=O)c1ccc(OC)c(NC(=O)Cc2ccc(F)cc2)c1
CCc1ccc(Nc2nnc(SCC(=O)Nc3ccc(C(=O)O)cc3)s2)cc1
CCOc1ccccc1C(=O)NCCCCCC(=O)O
COCCNC(=O)CN1CCC(NC(=O)C(C)(C)C)CC1
O=C(c1cc2ccccc2o1)N1CC=C(c2ccccc2)CC1
CC1=Nc2ccccc2N=C(NC(=O)CN2CCN(c3ccccc3)CC2)C1c1ccccc1 (stereo not given)
COc1cc(C2C(C#N)=C(N)Oc3c2oc(CO)cc3=O)cc(OC)c1OC (stereo not given)
CC(C)N1CCc2c(sc(NC(=O)C3CCCCC3)c2C(N)=O)C1
COC(=O)[C@@]1(Cc2ccccc2CN=[N+]=[N-])N=C(c2ccc(OCCCO)cc2)O[C@H]1c1ccccc1
Cc1ccccc1-n1nnnc1Sc1nnnn1-c1ccccc1
Cc1ccccc1Cn1nc(C)c(NC(=O)c2cc(-c3cccs3)on2)c1C
NC(=O)COC(=O)/C=C/c1ccc2ccccc2n1
COc1ccc(S(=O)(=O)N2c3ccc(F)cc3CCC2C)cc1 (stereo not given)
CCOc1ccc(N2C(=O)Cc3ccccc3C2=O)cc1
CCc1ccc(N2CC(O)=C(c3nc4ccccc4c(=O)[nH]3)C2=N)cc1
O=C(CCc1nc2ccccc2c(=O)[nH]1)OCC(=O)N1CCc2ccccc21
CO[C@H]1CN(C)C(=O)c2ccc(NC(=O)c3ccno3)cc2OC[C@H](C)NC[C@H]1C
Cc1cccc(C)c1NC(=O)CN(C)C(=O)c1cc(S(=O)(=O)N(C)C)ccc1N1CCCC1
COc1ccccc1C(=O)Nc1ccc2c(c1)nc(CCNC(=O)c1ccco1)n2C
CN(Cc1ccccc1)S(=O)(=O)c1ccc(S(=O)(=O)N(Cc2ccc(F)cc2)C2CCCC2)cc1
Cc1ccc2nsnc2c1S(=O)(=O)N(Cc1ccco1)Cc1cc2cccc(C)c2[nH]c1=O
COc1ccc(-c2csc(N(CCCN(C)C)C(=O)c3cccs3)n2)cc1
COc1ccc(-c2csc(N(CCCN(C)C)C(=O)c3ccc(Br)cc3)n2)cc1
CO[C@H]1CN(C)C(=O)c2cc(NC(C)=O)ccc2OC[C@@H](C)N(CC2CCCCC2)C[C@@H]1C
CC(c1n[nH]c(=S)n1Cc1ccccc1)N(C)C (stereo not given)
CCCCSCCCNC(=O)c1cn(C)c2ccc(S(=O)(=O)N3CCCC3)cc2c1=O
O=S(=O)(c1ccc2[nH]ccc2c1)N1CCCCCC1
CCNc1nc(Oc2ccc(C#N)cc2)cc(C(F)(F)F)n1
CCOC(=O)C1=C(C)N=C2SC(C(=O)OC)=CC(=O)N2C1c1cccc(OC)c1 (stereo not given)
COc1ccccc1C(=O)Oc1cc(N)n(S(=O)(=O)c2ccc(C)cc2)n1
Cn1c(Cl)cnc1C1CC(=O)c2cc(Cl)ccc2O1 (stereo not given)
Cc1noc(C)c1NC(=O)N(C)C[C@@H]1Oc2c(NS(=O)(=O)c3cn(C)cn3)cccc2C(=O)N([C@@H](C)CO)C[C@@H]1C
CO[C@@H]1CN(C)C(=O)c2cc(NS(=O)(=O)c3ccc(Cl)cc3)ccc2OC[C@H](C)N(C)C[C@H]1C
CC(C)C#Cc1ccc2c(c1)O[C@@H](CN(C)C(=O)C1CC1)[C@@H](C)CN([C@@H](C)CO)S2(=O)=O
Cc1cccc(C)c1NC(=O)C(NC(=O)c1ccccn1)c1ccc([N+](=O)[O-])cc1 (stereo not given)
CCOC(=O)C1=C(CS(=O)(=O)c2ccccc2)NC(=O)NC1c1ccc(O)c(OC)c1 (stereo not given)
CCOC(=O)CC1C(=O)NCCN1S(=O)(=O)c1ccc(C)cc1 (stereo not given)
CCCCCC(=O)N1C[C@H](n2cc(-c3ccc(F)cc3)nn2)[C@@H](O)C[C@@H]1c1ccc(C)cc1
